This assay deals with Fibroblast growth factor 10 (Homo sapiens) (UniProt O15520). The assay is described as follows: FGF10 binders on small-molecule microarrays, primary screen, biochemical, small-molecule microarray, 635 nm fluorescence (AID 1102). The conditions noted are these: FGF10 binding, fluorescence 635 nm, higher = more signal.
Sequence of Fibroblast growth factor 10 (Homo sapiens) (O15520 whole entry, looked up): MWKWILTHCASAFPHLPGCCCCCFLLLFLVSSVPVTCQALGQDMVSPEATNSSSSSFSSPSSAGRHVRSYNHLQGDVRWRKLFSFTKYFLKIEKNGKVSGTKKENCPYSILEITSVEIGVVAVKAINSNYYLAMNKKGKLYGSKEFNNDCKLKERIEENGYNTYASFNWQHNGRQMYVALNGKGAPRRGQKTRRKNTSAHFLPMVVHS
Compound `CC(C)C(O)C1C=CC2C(=O)N(C)C(=O)C2N1Nc1ccccc1` (stereo unspecified) gave a composite z-score of 0.943.
The figure for `Cc1c(NC(=O)/C(C#N)=C/C=C/c2ccc(N(C)C)cc2)c(=O)n(-c2ccccc2)n1C` is 0.89; for `COc1cc(CO)cc(I)c1O[C@H]1C=C(C(=O)NCCO)C[C@@H](N(Cc2ccc(F)cc2)C(=O)C2CCCO2)[C@@H]1O` (stereo partly specified) it is 0.182; for `O=C1C[C@@](C(=O)NCC(F)(F)F)(c2ccc([N+](=O)[O-])cc2)[C@@H](c2ccc(CO)cc2)N1C1CCCCC1` it is 0.86.
As for `COC(=O)Cn1c(C(=O)N2CCCC2)cc2c1C[C@H]1CN(C(=O)c3ccccc3)[C@@](Cc3ccc(F)cc3)(C(=O)OC)[C@@H]21`, the figure is -0.134; as for `O=C(CS)NCCCCCCNC(=O)[C@H]1C[C@H]2C(=O)N[C@@H](Cc3ccccc3)C(=O)N2[C@H]1c1cccc(OCCO)c1`, 1.51; as for `COc1cc2c(cc1OC)CN(C(=O)[C@H]1[C@@H]3C(=O)O[C@@H](c4ccccc4)[C@@H](c4ccccc4)N3[C@@H](c3ccc(OCCO)cc3)[C@]13C(=O)Nc1ccc(C#CC4(O)CCCCCC4)cc13)CC2`, 1.12.
As for `O=C1O[C@H](c2ccccc2)[C@H](c2ccccc2)N2[C@H]1[C@@H](C(=O)O)[C@]1(C(=O)Nc3ccccc31)[C@H]2c1ccc(O)cc1`, the figure is 0.619; as for `CC(=O)N1Cc2ccccc2C[C@]2(N=C(c3ccc(OCCCO)cc3)O[C@@H]2c2ccccc2)C1=O`, 0.897; as for `Cc1ccc(S[C@]2(C(=O)O)CC(=O)N(Cc3ccccc3Cl)[C@@H]2c2ccc(CO)cc2)cc1`, -0.165.
`COc1c(C)cc(-c2cc3c(c(-c4ccccc4)n2)[Si](C(C)C)(C(C)C)OC3)cc1C` registered a composite z-score of -0.216.
The figure for `O=C(CCCCCCC(=O)Nc1ccccc1)N/N=C/c1ccccc1` is -0.136; for `CCOC(=O)C[C@H]1[C@H](OC(=O)Cc2ccc3c(c2)OCO3)[C@@H](NC(=O)C2CCCCC2)c2cc(OCCCO)ccc2N1C(=O)c1ccc2ccccc2n1` it is 1.47.
As for `O=C(NC1CC1)[C@@H]1c2ccccc2C(=O)N(Cc2ccccc2)[C@H]1c1ccc(CO)cc1`, the figure is 0.209; as for `NC(N)=NCc1cn(CCc2c[nH]c3ccccc23)nn1`, 0.479; as for `COCCCNC(=O)[C@@]1(Sc2ccc(C)cc2)CC(=O)N(Cc2cc(C(F)(F)F)cc(C(F)(F)F)c2)[C@@H]1c1ccc(CO)cc1`, 0.327.
The figure for `O=C1O[C@@H](c2ccccc2)[C@@H](c2ccccc2)N2[C@@H](c3ccc(O)cc3)[C@]3(C(=O)Nc4ccc(C#CC5=CCCCC5)cc43)[C@@H](C(=O)N3CCN(c4ncccn4)CC3)[C@H]12` is 1.33; for `COCCOC(=O)N1C(=O)[C@@]2(c3cc(C#CC4=CCCCC4)ccc31)[C@H](c1ccccc1OCCO)N1[C@H](c3ccccc3)[C@H](c3ccccc3)OC(=O)[C@H]1[C@@H]2C(=O)N1CCc2cc(OC)c(OC)cc2C1` it is 0.848.
`CC[C@H]1C2=C3C(CC[C@H]4C(OCc5ccc(F)cc5C(F)(F)F)OC[C@](C)([C@@H]34)N(C(=O)OC(C)(C)C)C2)C2COC(=O)OCC21` (stereo partly specified) returned a composite z-score of -0.0217.
As for `CO[C@H]1O[C@H](CO)[C@@H](OC(=O)Nc2ccccc2-c2ccccc2)[C@H](OC(=O)Nc2ccc3c(c2)OCO3)[C@@H]1OC(=O)Nc1ccc2c(c1)OCO2`, the figure is 1.05; as for `COCCCNC(=O)[C@@]1(Sc2ccc(C)cc2)CC(=O)N(C2Cc3ccccc3C2)[C@@H]1c1ccc(CO)cc1I`, -0.235.
The figure for `Cc1ccc(S[C@]2(C(=O)NCc3ccccc3)CC(=O)N(C(C)C)[C@@H]2c2ccc(CO)cc2I)cc1` is -0.991.
As for `CC(C)C(O)C1C=CC2C(=O)N(C)C(=O)C2N1N(c1ccccc1)c1ccccc1` (stereo unspecified), the figure is -0.879.
`O=C1OCC=C[C@H]2OC34C=CCN(Cn5nnc6ccccc65)C(=O)[C@H]3N(CCCCCCO)C(=O)[C@@H]4[C@@H]12` (stereo partly specified) gave a composite z-score of -0.577.
As for `COC(=O)[C@@]1(Cc2ccccc2)[C@H]2c3cc(C(=O)N4CCCC4)n(Cc4cc(F)cc5c4OCOC5)c3C[C@H]2CN1C(=O)c1ccccc1`, the figure is 1.22; as for `O=C(O)[C@H](Cc1ccccc1)n1cc(-c2ccccn2)nn1`, 0.3.
The compound `CN(C)CCCNC(=O)[C@@]1(c2ccc([N+](=O)[O-])cc2)CC(=O)N(CC23CC4CC(CC(C4)C2)C3)[C@@H]1c1ccc(CO)cc1` came in with a composite z-score of 0.239.
Regarding `CCOC(=O)C[C@H]1[C@H](OC(=O)c2ccc(-c3ccccc3)cc2)[C@@H](NC(=O)c2ccc3ccccc3n2)c2cc(OCCCO)ccc2N1C(=O)c1ccccc1`, the composite z-score is 0.785.
As for `CCOC(=O)C1=CC[C@@H](c2ccccc2)N(S(=O)(=O)c2ccc(C)cc2)C1`, the figure is -0.0077.
The figure for `CCOC(=O)[C@H]1C/C=C/C[C@H](C(=O)OCC)C(=O)O[C@H]2[C@@H](OC)O[C@H](CO)[C@@H](OC(=O)Nc3ccc(OC)cc3)[C@@H]2OC1=O` is 1; for `COC(=O)[C@H](Cc1ccccc1)N1CC(/C=C/C2CC2)=C[C@@H]1[C@@H](O)Cc1ccccc1` it is 1.47.
In turn, `Cc1ccc(F)cc1S(=O)(=O)N[C@@H]1CCN(Cc2ccc(Oc3ccccc3)cc2)C1` yielded a composite z-score of 0.271.
As for `COCCOC(=O)N1C(=O)[C@@]2(c3cc(C#Cc4ccc(OC)cc4)ccc31)[C@H](C(=O)NC[C@H](O)c1ccccc1)[C@H]1C(=O)O[C@H](c3ccccc3)[C@H](c3ccccc3)N1[C@@H]2c1ccc(O)cc1`, the composite z-score stood at 1.17.
As for `CN(C)CCCNC(=O)[C@@H]1c2ccccc2C(=O)N(CC23CC4CC(CC(C4)C2)C3)[C@H]1c1ccc(CO)cc1`, the figure is 1.17; as for `CCOC(=O)[C@@H]1[C@@H]2C(=O)N(CC)C(=O)[C@@H]2C[C@@H]1Sc1ccccc1`, 0.448; as for `CC(C)C(=C=CC[C@@H](O)c1ccccc1OCCO)C[C@@H](O)COCc1ccccc1`, 1.35.

Source of the values: PubChem BioAssay.
